From PubChem BioAssay
Cav32 inh: human Cav3.2 channel inhibition, primary screen | O95180 | Cav3.2-expressing cells, Fluo-4 calcium fluorescence FDSS; stronger effect = lower value | B-score at 10 µM | hit rate 4% among 100,000 | AID 449739;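 active means single-dose well whose peak fluorescence ratio is a statistical outlier from its plate by either plate-standardised score or position-corrected B-score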
CYP2C9 inh: inhibitors of human CYP2C9 | P11712 | CYP2C9 Supersomes, luciferin-H conversion, luminescence | inhibition, % at 5 µM | hit rate 20% among 96,000 | AID 777;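 active means blocking of liver enzyme CYP2C9 beyond about 50% at 5 µM, limit read from the data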
CYP2C19 activ: activators of human cytochrome P450 2C19. P33261. recombinant CYP2C19, luciferin-H EGE luminescence; stronger effect = higher value; 0 = fully inhibited enzyme, 1 = untreated enzyme. activation factor at 5 µM. 96,000 tested, under 10 active. AID 1025;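 active means activation factor of at least 2 at 5 µM in the primary screen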;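 further: 0 = wells with 2.5 mM tranylcypromine and 1 = vehicle-only wells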
CYP2C9 activ: activators of human CYP2C9. P11712. recombinant CYP2C9, luciferin-H conversion, luminescence; stronger effect = higher value; factor 1 = untreated enzyme, 0 = blocked. activation factor at 5 µM. hit rate 1.4% among 96,000;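 active means activation factor of 2 or more for CYP2C9 at a 5 µM dose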;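 further: 0 = sulfaphenazole-blocked wells and 1 = vehicle-only wells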
CYP2C19 inhib: human CYP2C19 inhibition; AID 778; P33261; hit rate 21% among 96,000; CYP2C19 Supersomes, luciferin-H EGE luminescence, 30 min; inhibition, % at 5 µM;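 active means CYP2C19 inhibition above a set limit at 5 µM in the primary screen, cut at about 50% in these data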;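 further: plate controls were negative control wells for no effect and 2.5 mM tranylcypromine positive control for full effect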
Active calls of the source: *; x = no result shown. An excerpt weighted towards active compounds, which were near 27% of everything screened.

SMILES | Cav32 inh | CYP2C9 inh | CYP2C19 activ | CYP2C9 activ | CYP2C19 inhib
CCOC(=O)CC(NC(=O)c1ccco1)c1ccccc1Cl (stereo unspecified) | -0.19 | 19 | 0.7 | 0.8 | 33
COc1ccc2c(CSc3nc4nc(C)cc(C)n4n3)cc(=O)oc2c1 | 0.18 | 85* | 0.3 | 0.2 | 72*
COc1cccc(-c2nc(NCCN3CCOCC3)c3ccccc3n2)c1O | 1.1 | 56* | 0.7 | 0.4 | 32
COc1ccc(S(=O)(=O)N(C)C2CCN(C)CC2)cc1 | 0.89 | 0 | 0.8 | 1 | 20
COc1cc(C2C(C(=O)OC(C)C)=C(C)Nc3ncnn32)cc(OC)c1OC (stereo unspecified) | -0.052 | 78* | 0.8 | 0.2 | 20
COc1c(F)cc2[nH]c3c(c2c1F)CCNC3=O | 0.19 | x | x | x | x
CSc1cccc(NC(=O)c2ccco2)c1 | -0.72 | -16 | 0.4 | 1.2 | 58*
C=CCn1cnc2scc(-c3ccc(CC)cc3)c2c1=O | -0.15 | 53* | 0.1 | 0.5 | 93*
CN(Cc1ccccc1)Cc1nc2c([nH]1)c(=O)n(C)c(=O)n2C | 0.26 | x | x | x | x
C=CCNc1sc(C(=O)c2ccc(Br)s2)c(N)c1C#N | -3.8 | 63* | 0.8 | 0.4 | 18
Cc1sc2nc(CN(C(=O)c3cccs3)C3CCCC3)[nH]c(=O)c2c1C | -4.8* | 74* | 0.9 | 0.3 | 12
CCCSc1nnc2n(C)c(=O)c3c4c(sc3n12)CCC4 | 0.057 | 61* | 0.5 | 0.4 | 53*
N#Cc1cc(C#N)c(N2CCN(c3ccccn3)CC2)nc1N | -1.4 | 44 | 0.3 | 0.6 | 65*
COc1cccc(-c2nc(N3CCN(c4ccccc4)CC3)c3ccccc3n2)c1O | 0.21 | 55* | 0.8 | 0.4 | 21
Cc1ccc(-c2nn3c(C)nnc3s2)cc1NC(=O)c1cccnc1 | 1.2 | 60* | 0.5 | 0.4 | 50*
Cc1cnc(C(=O)Nc2ccccc2-c2nnn(CC(=O)NC3CCCC3)n2)cn1 | -0.51 | 25 | 1.1 | 0.8 | -13
Cc1cc(=O)oc2cc(OCC(=O)NCc3ccncc3)ccc12 | 0.32 | 91* | 0.3 | 0.1 | 65*
O=C(c1cccc(S(=O)(=O)N2CCCC2)c1)N1CCN(c2ccccc2F)CC1 | 0.023 | 80* | 0.1 | 0.2 | 93*
COc1ccc2[nH]c(=O)c(-c3nnn(-c4ccc(Cl)c(Cl)c4)n3)cc2c1 | 0.43 | x | x | x | x
COc1ccc(C2C(Oc3ccccc3)C(=O)N2c2ccc(C)c(C)c2)cc1OC (stereo unspecified) | -1.7 | x | x | x | x
O=C1c2ccccc2C(=O)N1CCc1nc2ccccc2c(=O)n1CCCn1ccnc1 | 0.96 | 80* | 0.5 | 0.2 | 50
COc1ccc(S(=O)(=O)NCC(c2cccnc2)N2CCN(C)CC2)cc1C (stereo unspecified) | -0.46 | x | x | x | x
O=C(NCC1CCCO1)c1onc(CSc2ccccc2F)c1C(=O)O (stereo unspecified) | -0.027 | 19 | 0.8 | 0.8 | 18
COc1ccc2c(c1)nc(SCC(=O)C(C)(C)C)n2C | 0.38 | -4 | 0.5 | 1 | 50
Cc1nc(-c2ccccc2)sc1C(N)=O | -0.66 | 36 | 0.8 | 0.6 | 22
SMILES | Cav32 inh | CYP2C9 inh | CYP2C19 activ | CYP2C9 activ | CYP2C19 inhib
O=C(Nc1cc(C(F)(F)F)ccc1N1CCOCC1)c1ccc2ccccc2n1 | -1.5 | 60* | 0.7 | 0.4 | 31
Cc1cc(NC(=O)c2cc(C(C)C)on2)nn1Cc1ccc(Cl)cc1 | -7.1* | 40 | 0.3 | 0.6 | 65*
Cc1ccc(NC(=S)c2nc3ccccc3[nH]2)cc1 | 0.53 | 38 | 0.1 | 0.6 | 89*
O=C1CC(c2cccs2)Cc2nc(NCC3CCCO3)ncc21 (stereo unspecified) | 0.31 | 74* | 0.1 | 0.3 | 85*
COc1ccccc1C(=O)Nc1nnc(-c2ccc(Cl)cc2)o1 | -2.1 | x | x | x | x
CCOC(=O)C1CCCN(C2CC(=O)N(c3cccc(C(F)(F)F)c3)C2=O)C1 (stereo unspecified) | 0.12 | -15 | 1 | 1.2 | 1
O=C(Cn1cccc1)Nc1ccc(OC(F)(F)F)cc1 | -0.55 | 18 | 0.5 | 0.8 | 51*
COc1cc(C2C(C#N)=C(N)Oc3n[nH]c(C)c32)cc2c1OCO2 (stereo unspecified) | -0.14 | 63* | 0.5 | 0.4 | 55*
O=C(NCc1ccc(C(F)(F)F)cc1)C1CC(c2ccc(C(F)(F)F)cc2)=NO1 (stereo unspecified) | -2.9 | x | x | x | x
N#CCC(CNc1ncc(C(F)(F)F)cc1Cl)OC(=O)c1cccc([N+](=O)[O-])c1 (stereo unspecified) | -2.5 | 68* | 0 | 0.3 | 96*
Cc1cccc(NC(=O)/C=C/c2cccs2)n1 | 1.3 | 3 | 0.8 | 1 | 16
O=C(CSc1nnc(C2CCCCC2)n1Cc1ccccc1)NCc1ccco1 | -0.44 | 66* | 0.6 | 0.3 | 43
Cc1sc2nc(SCC(=O)c3cc(C)n(CC4CCCO4)c3C)n(C(C)C)c(=O)c2c1C (stereo unspecified) | -4.1* | 88* | 0.2 | 0.1 | 82*
CCN(CC)S(=O)(=O)c1cccc2cccnc12 | 0.29 | -379 | 0.7 | 4.8* | 34
CC(=O)C(=[N+]=[N-])C(=O)NCc1ccccc1 | -0.22 | -5 | 0.8 | 1.1 | 23
CCOC(=O)c1[nH]c(C)c(C(=O)NCCN2CCOCC2)c1C | 0.07 | -17 | 1.2 | 1.2 | -16
COc1ccc(CCNc2nc(C)cc(=O)[nH]2)cc1OC | 0.73 | x | x | x | x
c1cnc(Oc2ccc(-c3nnco3)cc2)cn1 | 0.022 | 15 | 0.5 | 0.8 | 54*
CCn1c(CCNC(=O)c2ccccc2Cl)n[nH]c1=S | -0.39 | 8 | 1 | 0.9 | 2
Cc1cc(C)nc(N2CCC(C(=O)NCc3cccc(C(F)(F)F)c3)CC2)n1 | -0.086 | -58 | 1 | 1.6 | -1
CCOC(=O)Cc1nnc(NC(=O)CC)s1 | 0.65 | -6 | 1 | 1.1 | -4
NC1=NC[C@H](c2ccccc2)N1CCc1cccc(F)c1 | 0.071 | x | x | x | x
